This is an account of results in PubChem BioAssay.

Activity calls are given as the source filed them.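 How the source made its calls: active means Her2 level under about 52% in both replicate screens, with viability over 70% of control (limit read from the data); inconclusive means Her2 under the limit in one screen only, or viability under 70%; inactive means Her2 level above the set limit.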

Tested on in the first assay: not listed separately
The assay can be described thus: Her2 expression decrease, cell viability multiplex – SKBR3 breast tumor cells, AlphaScreen, ATP viability, primary screen (AID 461).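 On viability: percent of carrier control wells set as 100% viability.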 The settings on record: SKBR3 Her2 protein level, 18-24 h, measured here: SKBR3 viability, ATP luminescence, at 10 µM.
For `O=C1c2ccccc2C(=O)N1Cc1nc2ccccc2c(=O)n1CCN1CCOCC1`, the viability worked out at 97.5%.
The same measure, in the same setting: as for `Nc1c(C(=O)NCCc2ccccc2)nnn1Cc1ccccc1`, the figure is 108%; as for `CC1/C(=N/O)C(CN(C)C)C2CC1C2(C)C` (stereo not given), 107%; as for `Nc1cc(-c2ccccc2)ccc1O`, 100%.
The same measure, in the same setting: in the case of `CCOC(=O)c1c(C)[nH]c(C=Nc2ccccc2)c1O` it was 94%; in that of `O=C(COc1nnc2ccccn12)N1CCN(S(=O)(=O)c2ccccc2)CC1`, 107%.
On to `O=C(Nc1ccc2nc(-c3cccs3)[nH]c2c1)c1ccco1`, for which the viability is 108%.
With `COC(=O)c1ccccc1NC(=O)CC(NCc1ccccc1)C(=O)O` (stereo not given), the viability came out at 102%.
Take `CCOC(=O)c1oc2ccccc2c1CSc1nnnn1-c1ccc(OC)cc1`: the viability was determined as 82.5%.
On to `CC1(C)CC(=O)C2=C(C1)OC(=O)C2(NC(=O)c1cccs1)C(F)(F)F` (stereo not given), for which the viability worked out at 102%.
As to `CCc1ccc(CNCc2cccnc2)cc1`, the viability is 91%.
The same measure, in the same setting: in the case of `CCOC(=O)C1CCN(C(=O)C2CCN(S(=O)(=O)c3cc(Cl)ccc3Cl)CC2)CC1` it was 92%.
`Cc1cnc(-c2nnc(N(C)C(=O)C3CCOC3)s2)cn1` (stereo not given): the viability was found to be 90.5%.
Same read-out and setting: in the case of `CN1/C(=C\C(=O)C(F)F)C(C)(C)c2ccccc21` it was 90%.
Turning to `Nc1cc(CN2C(=O)c3ccccc3C2=O)cc(Cl)c1O`, the viability turned out to be 102%.
For `COCc1nnc(NC(=O)CCCOc2ccccc2)s1`, the viability was 107%.
On to `CCCN(CCC)S(=O)(=O)c1ccc(NS(C)(=O)=O)cc1`, for which the viability stood at 110%.
Turning to `Cc1nnc2n(-c3ccccc3)c(=O)c3c4c(sc3n12)CCCC4`, the viability is 79.5%.
`COC(=O)c1ccccc1NC(=O)C1CC(=O)N(c2ccc(F)cc2)C1` (stereo not given): the viability came to 121%.
On the same count and under the same terms, in the case of `O=C(CCc1ccccc1)Nc1ccncc1` it was 110%; in that of `CN(CC(=O)Nc1nccs1)S(=O)(=O)c1ccc(F)cc1`, 82%; in that of `COc1cccc(-c2nc(CSCC(=O)N3CCc4ccccc43)c(C)o2)c1`, 82.5%.
For `CCCC(=O)Nc1nnc(CC(=O)OCC)s1`, the viability worked out at 111%.
On to `COc1ccc(N2CCN(C(c3cccs3)C(C)NC(=O)c3ccco3)CC2)cc1` (stereo not given), for which the viability amounted to 90%.
The same measure, in the same setting: in the case of `O=C(CSc1ncccn1)NCc1ccccc1` it was 94%; in that of `Cc1ccc(-c2[nH]nc3c2C(c2ccc(OC(=O)N4CCOCC4)cc2)C(C#N)=C(N)O3)cc1` (stereo not given), 89%.
As to `O=C(Nc1ccccc1)N(O)c1ccc(Cl)cc1`, the viability amounted to 93%.
`CCCCCC(=O)N1CC2(CC)CN(C(=O)CCCCC)CC(CC)(C1)C2=O`: the viability came to 89%.
With `Cc1cc(NC(=O)C23CCC(C)(c4nc5cc(Cl)c(Cl)cc5nc42)C3(C)C)no1` (stereo not given), the viability was 124%.
As for `CCOC(=O)CSc1nnc(Cn2nnc(-c3ccccc3)n2)n1CC`, the viability is 95.5%.
`O=C(COC(=O)c1ccc(Br)o1)Nc1ccc(S(=O)(=O)N2CCCC2)cc1`: the viability is 80%.
Take `Cc1cccc(-n2c(O)c(C=Nc3ccccc3N)c(=O)[nH]c2=O)c1`: the viability is 108%.
Consider `Cn1c(-c2ccccc2)cc(=O)c2ccccc21`, for which the viability is 98.5%.
The same measure, in the same setting: as for `COc1cc(S(=O)(=O)NC2CCCCC2)ccc1Cl`, the figure is 94.5%; as for `c1ccc(Cn2nnnc2CN2CCN(c3ncccn3)CC2)cc1`, 99%; as for `CS(=O)(=O)N(CC(=O)O)c1cccc(Cl)c1`, 95%.
Take `O=S1(=O)CC(N2CCOCC2)c2ccccc21` (stereo not given): the viability was found to be 95%.
Consider `C=CCn1cc(C(=O)NCCOC)c(=O)c2cc(S(=O)(=O)N(CC)CC)ccc21`, for which the viability was determined as 98.5%.
`Cc1ccc(C(=O)OCC(=O)c2ccc(Cl)s2)s1`: the viability stood at 93.5%.
In the case of `CCOC(=O)/N=C(/NC(=O)Nc1ccc(C(=O)OCC)cc1)OC`, the viability came out at 99.5%.

In the next assay the target is Receptor tyrosine-protein kinase erbB-2 (Homo sapiens) (UniProt P04626). The assay is described as above. The settings on record: 18-24 h, at 10 µM, stronger effect = lower value.
Sequence of Receptor tyrosine-protein kinase erbB-2 (Homo sapiens) (P04626 whole entry, looked up): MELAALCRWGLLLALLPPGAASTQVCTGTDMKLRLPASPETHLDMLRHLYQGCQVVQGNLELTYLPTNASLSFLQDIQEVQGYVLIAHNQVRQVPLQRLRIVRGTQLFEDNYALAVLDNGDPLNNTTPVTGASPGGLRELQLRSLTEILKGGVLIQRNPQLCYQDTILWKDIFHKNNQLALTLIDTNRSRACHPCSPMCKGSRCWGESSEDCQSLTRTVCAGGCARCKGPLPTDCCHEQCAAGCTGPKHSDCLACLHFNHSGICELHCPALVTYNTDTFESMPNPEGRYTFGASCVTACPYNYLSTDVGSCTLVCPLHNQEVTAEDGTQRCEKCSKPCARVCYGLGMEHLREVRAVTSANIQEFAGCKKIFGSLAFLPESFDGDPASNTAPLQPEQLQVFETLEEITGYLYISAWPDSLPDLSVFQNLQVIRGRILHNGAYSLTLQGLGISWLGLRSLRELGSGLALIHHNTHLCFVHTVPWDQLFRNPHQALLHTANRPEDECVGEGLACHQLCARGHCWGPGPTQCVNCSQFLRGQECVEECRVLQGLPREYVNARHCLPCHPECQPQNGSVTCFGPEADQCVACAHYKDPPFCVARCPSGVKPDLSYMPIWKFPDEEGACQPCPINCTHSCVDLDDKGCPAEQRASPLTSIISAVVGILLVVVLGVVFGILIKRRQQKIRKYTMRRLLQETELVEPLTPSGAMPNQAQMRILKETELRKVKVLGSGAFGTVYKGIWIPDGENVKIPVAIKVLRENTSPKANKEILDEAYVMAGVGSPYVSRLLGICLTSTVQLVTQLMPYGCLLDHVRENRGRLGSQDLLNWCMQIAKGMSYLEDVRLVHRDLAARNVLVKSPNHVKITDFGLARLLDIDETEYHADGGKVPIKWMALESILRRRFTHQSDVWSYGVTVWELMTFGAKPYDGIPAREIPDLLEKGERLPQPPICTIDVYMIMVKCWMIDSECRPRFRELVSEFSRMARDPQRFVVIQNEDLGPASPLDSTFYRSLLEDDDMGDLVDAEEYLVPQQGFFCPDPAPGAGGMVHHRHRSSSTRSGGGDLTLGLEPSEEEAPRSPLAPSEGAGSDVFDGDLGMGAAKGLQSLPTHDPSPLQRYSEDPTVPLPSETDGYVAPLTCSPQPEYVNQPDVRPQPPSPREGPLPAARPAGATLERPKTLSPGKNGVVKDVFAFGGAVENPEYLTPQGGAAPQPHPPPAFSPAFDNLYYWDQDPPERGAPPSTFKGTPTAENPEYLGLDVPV
Turning to `O=C1c2ccccc2C(=O)N1Cc1nc2ccccc2c(=O)n1CCN1CCOCC1`, the Her2 level was 81.5% (inactive).
In the case of `Nc1c(C(=O)NCCc2ccccc2)nnn1Cc1ccccc1`, the Her2 level is 97.5% (inactive).
On to `CC1/C(=N/O)C(CN(C)C)C2CC1C2(C)C` (stereo not given), for which the Her2 level was 84.5% (inactive).
Consider `Nc1cc(-c2ccccc2)ccc1O`, for which the Her2 level was 70.5% (inactive).
`CCOC(=O)c1c(C)[nH]c(C=Nc2ccccc2)c1O`: the Her2 level was 91.5% (inactive).
For `O=C(COc1nnc2ccccn12)N1CCN(S(=O)(=O)c2ccccc2)CC1`, the Her2 level is 86% (inactive).
`O=C(Nc1ccc2nc(-c3cccs3)[nH]c2c1)c1ccco1`: the Her2 level is 98.5% (inactive).
`COC(=O)c1ccccc1NC(=O)CC(NCc1ccccc1)C(=O)O` (stereo not given): the Her2 level was 111% (inactive).
As for `CCOC(=O)c1oc2ccccc2c1CSc1nnnn1-c1ccc(OC)cc1`, the Her2 level is 69% (inactive).
Same read-out and setting: in the case of `CC1(C)CC(=O)C2=C(C1)OC(=O)C2(NC(=O)c1cccs1)C(F)(F)F` (stereo not given) it was 83% (inactive).
On the same count and under the same terms, in the case of `CCc1ccc(CNCc2cccnc2)cc1` it was 100% (inactive); in that of `CCOC(=O)C1CCN(C(=O)C2CCN(S(=O)(=O)c3cc(Cl)ccc3Cl)CC2)CC1`, 91% (inactive).
On the same count and under the same terms, as for `Cc1cnc(-c2nnc(N(C)C(=O)C3CCOC3)s2)cn1` (stereo not given), the figure is 89.5% (inactive).
Turning to `CN1/C(=C\C(=O)C(F)F)C(C)(C)c2ccccc21`, the Her2 level is 100% (inactive).
Still for that read-out and setting: in the case of `Nc1cc(CN2C(=O)c3ccccc3C2=O)cc(Cl)c1O` it was 91.5% (inactive).
Take `COCc1nnc(NC(=O)CCCOc2ccccc2)s1`: the Her2 level is 92% (inactive).
As to `CCCN(CCC)S(=O)(=O)c1ccc(NS(C)(=O)=O)cc1`, the Her2 level was 124% (inactive).
For `Cc1nnc2n(-c3ccccc3)c(=O)c3c4c(sc3n12)CCCC4`, the Her2 level is 115% (inactive).
With `COC(=O)c1ccccc1NC(=O)C1CC(=O)N(c2ccc(F)cc2)C1` (stereo not given), the Her2 level is 77% (inactive).
On the same count and under the same terms, as for `O=C(CCc1ccccc1)Nc1ccncc1`, the figure is 119% (inactive).
For `CN(CC(=O)Nc1nccs1)S(=O)(=O)c1ccc(F)cc1`, the Her2 level was 114% (inactive).
`COc1cccc(-c2nc(CSCC(=O)N3CCc4ccccc43)c(C)o2)c1`: the Her2 level was 162% (inactive).
`CCCC(=O)Nc1nnc(CC(=O)OCC)s1`: the Her2 level was 108% (inactive).
For `COc1ccc(N2CCN(C(c3cccs3)C(C)NC(=O)c3ccco3)CC2)cc1` (stereo not given), the Her2 level is 76.5% (inactive).
As for `O=C(CSc1ncccn1)NCc1ccccc1`, the Her2 level is 112% (inactive).
For `Cc1ccc(-c2[nH]nc3c2C(c2ccc(OC(=O)N4CCOCC4)cc2)C(C#N)=C(N)O3)cc1` (stereo not given), the Her2 level is 93% (inactive).
`O=C(Nc1ccccc1)N(O)c1ccc(Cl)cc1`: the Her2 level was 79% (inactive).
On to `CCCCCC(=O)N1CC2(CC)CN(C(=O)CCCCC)CC(CC)(C1)C2=O`, for which the Her2 level was 124% (inactive).
With `Cc1cc(NC(=O)C23CCC(C)(c4nc5cc(Cl)c(Cl)cc5nc42)C3(C)C)no1` (stereo not given), the Her2 level is 96.5% (inactive).
Take `CCOC(=O)CSc1nnc(Cn2nnc(-c3ccccc3)n2)n1CC`: the Her2 level is 84% (inactive).
The same measure, in the same setting: in the case of `O=C(COC(=O)c1ccc(Br)o1)Nc1ccc(S(=O)(=O)N2CCCC2)cc1` it was 74.5% (inactive); in that of `Cc1cccc(-n2c(O)c(C=Nc3ccccc3N)c(=O)[nH]c2=O)c1`, 94.5% (inactive); in that of `Cn1c(-c2ccccc2)cc(=O)c2ccccc21`, 109% (inactive).
On the same count and under the same terms, in the case of `COc1cc(S(=O)(=O)NC2CCCCC2)ccc1Cl` it was 84.5% (inactive); in that of `c1ccc(Cn2nnnc2CN2CCN(c3ncccn3)CC2)cc1`, 97.5% (inactive).
With `CS(=O)(=O)N(CC(=O)O)c1cccc(Cl)c1`, the Her2 level is 120% (inactive).
`O=S1(=O)CC(N2CCOCC2)c2ccccc21` (stereo not given): the Her2 level is 98% (inactive).
For the compound `C=CCn1cc(C(=O)NCCOC)c(=O)c2cc(S(=O)(=O)N(CC)CC)ccc21`, the Her2 level was 93.5% (inactive).
`Cc1ccc(C(=O)OCC(=O)c2ccc(Cl)s2)s1`: the Her2 level is 101% (inactive).
Consider `CCOC(=O)/N=C(/NC(=O)Nc1ccc(C(=O)OCC)cc1)OC`, for which the Her2 level is 75.5% (inactive).

The viability is a read-out of living cells in per cent, often relative to untreated cells.
